Assay results taken from PubChem BioAssay (NCI).
About 83,000 compounds went through this panel and 20% of them were active in at least one assay; those are over-represented in the sample as a whole.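 Values shown are percent growth following 48 h exposure of cells in 96-well plates to a single concentration of compound; below 10 was considered active.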 Activity calls are given as the source filed them.

What was measured:
Experiment in all cases: NCI-60 one-dose screen, 48 h (100 = growth as untreated, 0 = no growth, -100 = all killed)
Conditions in all cases: 10 µM unless noted
SR leukemia = tested on: SR leukemia
RPMI-8226 leukemia = tested on: RPMI-8226 leukemia
OVCAR-8 ovarian = tested on: OVCAR-8 ovarian
OVCAR-5 ovarian = tested on: OVCAR-5 ovarian
OVCAR-4 ovarian = tested on: OVCAR-4 ovarian
SK-OV-3 ovarian = tested on: SK-OV-3 ovarian
OVCAR-3 ovarian = tested on: OVCAR-3 ovarian
HS 578T breast = tested on: HS 578T breast
NCI/ADR-RES ovarian = tested on: NCI/ADR-RES ovarian
IGROV1 ovarian = tested on: IGROV1 ovarian

Measured: growth

O=C(Cc1ccccc1)Nc1nc(O)c(/C=C2\C(=O)C=Cc3ccccc32)s1
inactive: SR leukemia 104% | RPMI-8226 leukemia 106% | OVCAR-8 ovarian 97.5% | OVCAR-5 ovarian 104% | OVCAR-4 ovarian 100% | SK-OV-3 ovarian 83% | OVCAR-3 ovarian 102% | HS 578T breast 97.8% | NCI/ADR-RES ovarian 96.7%

C#CCOc1ccc2ncnc(Nc3ccc(NC(=O)CCl)cc3)c2c1
active: SR leukemia -7.69% | RPMI-8226 leukemia -16.7% | OVCAR-8 ovarian 2.5% | OVCAR-4 ovarian -17.5% | IGROV1 ovarian -55.3% | NCI/ADR-RES ovarian 7.93%
inactive: OVCAR-5 ovarian 30.5% | SK-OV-3 ovarian 22.4% | HS 578T breast 27.6%

COCCn1cc(-c2nc(-c3cc4cccnc4n3CCOC)cs2)c2cc(OC)ccc21
active: OVCAR-3 ovarian 4.62%
inactive: SR leukemia 36.3% | RPMI-8226 leukemia 60.3% | OVCAR-8 ovarian 61.1% | OVCAR-5 ovarian 23.6% | OVCAR-4 ovarian 20% | SK-OV-3 ovarian 73.4% | HS 578T breast 58% | NCI/ADR-RES ovarian 58.3%

CN(C)CC(=O)Nc1ccc2ncnc(Nc3ccc(Oc4cccc(C(F)(F)F)c4)c(Cl)c3)c2c1
active: SR leukemia -1.46%
inactive: RPMI-8226 leukemia 31.2% | OVCAR-8 ovarian 55.5% | OVCAR-5 ovarian 82.6% | OVCAR-4 ovarian 51.5% | SK-OV-3 ovarian 19.7% | OVCAR-3 ovarian 42.5% | HS 578T breast 79.1% | NCI/ADR-RES ovarian 54.3%

CCCCNc1ccc(C#N)c(OCCN(CC)CC)c1
inactive: SR leukemia 93.8% | RPMI-8226 leukemia 93.3% | OVCAR-8 ovarian 100% | OVCAR-5 ovarian 97.4% | OVCAR-4 ovarian 105% | SK-OV-3 ovarian 102% | OVCAR-3 ovarian 109% | HS 578T breast 123% | NCI/ADR-RES ovarian 98.4%

CCS/C(Nc1ccccc1)=C(\C#N)C(=O)N/N=C/c1ccc(Cl)cc1Cl
active: RPMI-8226 leukemia 9.68% | HS 578T breast -6.44%
inactive: SR leukemia 19.5% | OVCAR-8 ovarian 28.6% | OVCAR-5 ovarian 72.5% | OVCAR-4 ovarian 56.5% | SK-OV-3 ovarian 15.5% | IGROV1 ovarian 49.1% | NCI/ADR-RES ovarian 10.8%

CC(C)c1ccc(COCc2cc(CN3CCCC3)c(O)c3ncccc23)cc1
active: SR leukemia -6.27% | RPMI-8226 leukemia -21.4% | OVCAR-8 ovarian -10.8% | OVCAR-4 ovarian -6.36% | SK-OV-3 ovarian -16.4% | OVCAR-3 ovarian -34.2% | NCI/ADR-RES ovarian -51.2%
inactive: OVCAR-5 ovarian 32.8% | HS 578T breast 41.6%

O=S(=O)(Nc1ccc(Cl)cc1)c1ccc(-c2cnc(C3CC3)o2)cc1
inactive: RPMI-8226 leukemia 15% | OVCAR-8 ovarian 29.2% | OVCAR-5 ovarian 43.9% | OVCAR-4 ovarian 63.7% | SK-OV-3 ovarian 30.2%
active: SR leukemia 9.93% | OVCAR-3 ovarian -17.3% | HS 578T breast 4.3% | NCI/ADR-RES ovarian 4.42%

C[C@]12CC[C@@H]3c4ccc(O)c([N+](=O)[O-])c4CC[C@H]3[C@@H]1CCC2=O
inactive: SR leukemia 115% | RPMI-8226 leukemia 90.5% | OVCAR-8 ovarian 112% | OVCAR-5 ovarian 92% | OVCAR-4 ovarian 81.1% | SK-OV-3 ovarian 123% | OVCAR-3 ovarian 104% | HS 578T breast 78% | NCI/ADR-RES ovarian 94.9%

COc1cc(-n2cc(-c3cc(O)c(C/C=C(\C)CCC=C(C)C)c(O)c3)nn2)cc2c1O[C@]1(C)CC[C@@H](O)C(C)(C)[C@H]1C2
inactive: OVCAR-8 ovarian 16.4% | OVCAR-5 ovarian 29.6% | OVCAR-4 ovarian 37.9% | SK-OV-3 ovarian 34.8% | HS 578T breast 19.6% | NCI/ADR-RES ovarian 17.3%
active: SR leukemia 4.49% | RPMI-8226 leukemia -17.8% | OVCAR-3 ovarian -19.6%

Nc1ncnc2c1N=C(c1ccc(Cl)cc1)CC(c1ccc3c(c1)OCO3)N2 (stereo not given)
inactive: SR leukemia 77.3% | RPMI-8226 leukemia 60.3% | OVCAR-8 ovarian 91.7% | OVCAR-4 ovarian 98.6% | SK-OV-3 ovarian 21% | IGROV1 ovarian 46% | OVCAR-3 ovarian 85.5% | HS 578T breast 93.8% | NCI/ADR-RES ovarian 98.2%

O=C1/C(=C/c2cccs2)SC(=S)N1CCCN1CCOCC1
inactive: SR leukemia 92.5% | RPMI-8226 leukemia 97.9% | OVCAR-8 ovarian 96% | OVCAR-4 ovarian 89.1% | SK-OV-3 ovarian 99.4% | IGROV1 ovarian 97% | OVCAR-3 ovarian 113% | HS 578T breast 98.7% | NCI/ADR-RES ovarian 92.7%

O=C1c2cccnc2C(=O)c2c1c(C(=O)NCCn1ccnc1)c1ccccn21
active: SR leukemia 7.94% | OVCAR-8 ovarian 4.37% | OVCAR-4 ovarian -47.6% | OVCAR-3 ovarian 3.37%
inactive: RPMI-8226 leukemia 55.8% | SK-OV-3 ovarian 48.4% | IGROV1 ovarian 26.3% | HS 578T breast 65.6% | NCI/ADR-RES ovarian 75.3%

CC(C)c1ccc(NC(=O)Nc2ccc(NC(=O)CCCC(=O)NOCc3ccccc3)cc2)cc1
inactive: SR leukemia 73.4% | RPMI-8226 leukemia 91.1% | OVCAR-8 ovarian 96.7% | OVCAR-4 ovarian 89.2% | SK-OV-3 ovarian 97.4% | OVCAR-3 ovarian 94% | HS 578T breast 85.7% | NCI/ADR-RES ovarian 99.1%

Cn1ccc2c3c(ccc21)CC3=O
inactive: SR leukemia 108% | RPMI-8226 leukemia 106% | OVCAR-8 ovarian 107% | OVCAR-4 ovarian 119% | SK-OV-3 ovarian 113% | IGROV1 ovarian 112% | HS 578T breast 121% | NCI/ADR-RES ovarian 115%

CCCC(O)Cn1ncc(C(=O)OCC)c1NC(=O)NCc1ccccc1F (stereo not given)
inactive: SR leukemia 93.5% | RPMI-8226 leukemia 67.4% | OVCAR-8 ovarian 89.9% | OVCAR-4 ovarian 87.1% | SK-OV-3 ovarian 102% | IGROV1 ovarian 92.9% | OVCAR-3 ovarian 91.1% | HS 578T breast 102% | NCI/ADR-RES ovarian 92.6%

Oc1c(Cl)cc(Cl)c2ccc(Cn3cc(-c4cc(F)cc(F)c4)nn3)nc12
active: SR leukemia -22.2% | RPMI-8226 leukemia 5.12% | OVCAR-3 ovarian 2.47%
inactive: OVCAR-8 ovarian 69.6% | OVCAR-4 ovarian 56% | SK-OV-3 ovarian 108% | IGROV1 ovarian 85.8% | HS 578T breast 88.5% | NCI/ADR-RES ovarian 108%

CN(C)C1CCN(Cc2ccc(NC(=O)c3cncc(C#Cc4cnc(N)c5ncccc45)c3)cc2C(F)(F)F)CC1
inactive: RPMI-8226 leukemia 60.9% | SK-OV-3 ovarian 103% | IGROV1 ovarian 112% | OVCAR-3 ovarian 97.9% | HS 578T breast 44.9%
active: SR leukemia 1.15% | OVCAR-8 ovarian -25.4% | OVCAR-4 ovarian -14.7% | NCI/ADR-RES ovarian -63.9%

CCc1n(Cc2ccc3ccccc3c2)cc[n+]1Cc1ccc2ccccc2c1
inactive: NCI/ADR-RES ovarian 92.5%
active: SR leukemia -28% | RPMI-8226 leukemia -23.1% | OVCAR-8 ovarian -4.85% | OVCAR-4 ovarian 2.44% | SK-OV-3 ovarian 9.89% | IGROV1 ovarian -21.7% | OVCAR-3 ovarian -16.3% | HS 578T breast 4.38%

COC(=O)c1c2c(c(C)[n+]([O-])c1C)C(=O)C(NCc1ccc(Cl)cc1)=CC2=O
active: OVCAR-3 ovarian -7.64%
inactive: SR leukemia 48.6% | RPMI-8226 leukemia 69.8% | OVCAR-8 ovarian 33.1% | OVCAR-4 ovarian 36.6% | SK-OV-3 ovarian 95.8% | HS 578T breast 92.2% | NCI/ADR-RES ovarian 54.8%

CCCCCCCCCCCCCCCC(N)c1ccccc1 (stereo not given)
active: SR leukemia -26.1% | RPMI-8226 leukemia -27.9% | OVCAR-8 ovarian -26.3% | OVCAR-4 ovarian -15.8% | IGROV1 ovarian -46.6% | NCI/ADR-RES ovarian -31.1%
inactive: SK-OV-3 ovarian 77.1% | HS 578T breast 60.6%

COc1ccc(/C=N/NC(=O)CCN2c3ccccc3Sc3ccccc32)cc1
inactive: SR leukemia 33.8% | RPMI-8226 leukemia 94% | OVCAR-8 ovarian 99.3% | OVCAR-4 ovarian 89.6% | SK-OV-3 ovarian 97.1% | IGROV1 ovarian 66.3% | OVCAR-3 ovarian 76.4% | HS 578T breast 85.9% | NCI/ADR-RES ovarian 69.4%

CCOC(=O)/C=C1\S/C(=N\Nc2cc(=O)[nH]c3ccc(Cl)cc23)N(c2ccccc2)C1=O
active: SR leukemia 4.23% | RPMI-8226 leukemia 3.83%
inactive: OVCAR-8 ovarian 90.1% | OVCAR-4 ovarian 76.2% | SK-OV-3 ovarian 102% | IGROV1 ovarian 62.9% | OVCAR-3 ovarian 71.4% | HS 578T breast 99.8% | NCI/ADR-RES ovarian 101%

C=CCc1c2c(c(OC)c3ccoc13)C(=O)/C(=C/c1ccccc1OC)O2
inactive: SR leukemia 48% | RPMI-8226 leukemia 29.2% | OVCAR-8 ovarian 39.1% | OVCAR-5 ovarian 114% | OVCAR-4 ovarian 69.7% | SK-OV-3 ovarian 79.6% | HS 578T breast 58.1% | NCI/ADR-RES ovarian 35.2%

CCn1c(=S)[nH]c2c(=O)n(C)c(=O)n(C)c21
inactive: SR leukemia 110% | RPMI-8226 leukemia 101% | OVCAR-8 ovarian 101% | OVCAR-4 ovarian 114% | SK-OV-3 ovarian 107% | IGROV1 ovarian 102% | OVCAR-3 ovarian 121% | HS 578T breast 160% | NCI/ADR-RES ovarian 103%

O=C(O)c1ccc(-n2cc(/C=N/Nc3ccc(F)cc3)c(-c3cc4ccccc4oc3=O)n2)cc1
inactive: SR leukemia 51.9% | RPMI-8226 leukemia 90.4% | OVCAR-8 ovarian 84.5% | OVCAR-4 ovarian 91.1% | SK-OV-3 ovarian 94.1% | IGROV1 ovarian 74% | HS 578T breast 95.3% | NCI/ADR-RES ovarian 77.9%

COc1ccc2c(c1)c(-c1noc(C(=O)c3cn(C)c4ccc(Br)cc34)n1)cn2C
inactive: SR leukemia 80.5% | RPMI-8226 leukemia 95.4% | OVCAR-8 ovarian 96.1% | OVCAR-4 ovarian 108% | SK-OV-3 ovarian 99.5% | IGROV1 ovarian 89.2% | OVCAR-3 ovarian 111% | HS 578T breast 94.6% | NCI/ADR-RES ovarian 102%

COc1cc(/C=C\c2cc(/C=C\c3ccc(O)c(OC)c3)n(C(=O)COc3ccc(Cl)cc3Cl)n2)ccc1O
active: SR leukemia 0.0066% | RPMI-8226 leukemia -6.8% | OVCAR-8 ovarian 6.52% | SK-OV-3 ovarian -0.155%
inactive: OVCAR-4 ovarian 31.4% | IGROV1 ovarian 12.5% | OVCAR-3 ovarian 14% | HS 578T breast 10.2% | NCI/ADR-RES ovarian 21.5%

CCSc1nc(NC)c2cc(-c3ccc(C(F)(F)F)cc3)ccc2n1
inactive: SR leukemia 94% | RPMI-8226 leukemia 94.8% | OVCAR-8 ovarian 102% | OVCAR-4 ovarian 96.2% | SK-OV-3 ovarian 96.1% | IGROV1 ovarian 97.2% | OVCAR-3 ovarian 110% | HS 578T breast 101% | NCI/ADR-RES ovarian 106%
